# Whole data set: some 110,000 compounds, median “z-score” near -0.1, cut for the highest 2% near 2. This is one part of a sample in which the highest values are shown more often than they occur. Activity calls are given as the source filed them.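 Rule for the calls: active = z-score in the third read window above 3 or below -3; inactive = the rest.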
# Target: Metabotropic glutamate receptor 8 (Rattus norvegicus) (UniProt P70579)
# Test: rat mGluR8 modulators via GIRK flux, primary screen, cell-based, thallium flux, HTS (AID 488969)
# Details: HEK293 rat mGluR8, GIRK (G protein-gated inwardly rectifying potassium channel) thallium flux, FluoZin2; at 10 µM; stronger effect = higher value; submaximal glutamate (EC20) added with thallium
# Metabotropic glutamate receptor 8 (Rattus norvegicus), sequence (P70579 whole entry, looked up): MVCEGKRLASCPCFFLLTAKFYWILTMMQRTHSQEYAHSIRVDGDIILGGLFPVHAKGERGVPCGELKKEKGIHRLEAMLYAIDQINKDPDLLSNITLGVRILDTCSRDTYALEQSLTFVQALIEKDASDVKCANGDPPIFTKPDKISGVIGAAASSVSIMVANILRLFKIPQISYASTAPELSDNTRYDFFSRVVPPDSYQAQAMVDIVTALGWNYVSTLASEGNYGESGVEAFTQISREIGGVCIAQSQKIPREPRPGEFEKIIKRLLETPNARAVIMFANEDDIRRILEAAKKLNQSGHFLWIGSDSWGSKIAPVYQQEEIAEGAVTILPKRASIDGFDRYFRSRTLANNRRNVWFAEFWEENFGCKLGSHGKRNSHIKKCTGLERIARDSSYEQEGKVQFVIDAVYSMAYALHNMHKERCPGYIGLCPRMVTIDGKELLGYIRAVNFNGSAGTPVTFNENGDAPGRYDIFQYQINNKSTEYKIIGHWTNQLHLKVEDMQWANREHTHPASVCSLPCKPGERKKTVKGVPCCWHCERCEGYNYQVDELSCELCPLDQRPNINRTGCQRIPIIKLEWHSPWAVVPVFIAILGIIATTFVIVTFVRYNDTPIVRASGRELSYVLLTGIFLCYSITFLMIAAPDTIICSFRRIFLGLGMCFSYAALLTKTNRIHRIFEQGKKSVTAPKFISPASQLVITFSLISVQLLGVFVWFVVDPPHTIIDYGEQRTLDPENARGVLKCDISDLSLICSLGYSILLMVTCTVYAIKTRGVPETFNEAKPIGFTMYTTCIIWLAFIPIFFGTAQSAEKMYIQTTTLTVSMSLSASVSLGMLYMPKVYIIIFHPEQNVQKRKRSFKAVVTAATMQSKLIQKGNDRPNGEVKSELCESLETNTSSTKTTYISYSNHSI
row,Compound,z-score
1,CCC/C(=N\NC(=O)c1ccccc1C)c1ccccc1,-0.166
2,CN(C)S(=O)(=O)N1CCN(S(=O)(=O)c2ccccc2)CC1,-0.177
3,COc1ccccc1NC(=O)COc1ccc(Br)cc1CO,2.95
4,Cc1ccccc1OCC(=O)NNC(=S)NC(=O)c1ccco1,8.07 (active)
5,O=C(OCCN1C(=O)CCC1=O)c1ccc(S(=O)(=O)N2CCCCC2)cc1,-1.06
6,O=C(O)CCCC(=O)NCCc1ccncc1,0.0989
7,CN(C)/C=C1/N=C(c2ccccc2)OC1=O,-0.23
8,COc1ccc(-c2noc(CCC(=O)Nc3cc(Cl)c(OC)cc3OC)n2)cc1,-0.134
9,COCCn1c(SCC(=O)c2ccc3c(c2)OCCO3)nnc1-c1ccoc1C,-0.231
10,COC(=O)c1cc(=O)n(CCc2ccccc2F)c(=Nc2ccc(F)c(Cl)c2)s1,-0.11
11,NC(Cc1ccc2nsnc2c1)C(=O)O (centres undefined),0.179
12,Cn1c(=O)c(C(=O)Nc2cccnc2)c(O)c2ccccc21,1.29
13,COc1cc(CNC2CCCC2)cc(Cl)c1OCc1ccccc1F,2.5
14,O=C(Nc1ccccc1)c1cccc(N2C(=O)CCC2=O)c1,-0.0312
15,C=C1c2cc(C)ccc2NC(=O)N1c1ccc(C)cc1,-0.68
16,Cc1cc(C)cc(SCc2noc(C(=O)NCC3CCCO3)c2C(=O)O)c1 (centres undefined),-0.238
17,Cc1sc2nc(CN3CCCC3)nc(N3CCN(S(=O)(=O)c4cccs4)CC3)c2c1C,4.12 (active)
18,O=C(NC(=S)N1CCN(c2ccc(Cl)cc2[N+](=O)[O-])CC1)c1ccco1,2.99
19,Cc1ccc(CNC(=O)C(Cc2ccccc2)NS(=O)(=O)c2ccc3c(c2)CCC(=O)N3)cc1 (centres undefined),0.0976
20,COC(=O)/C(=C/c1cccnc1)NC(=O)c1ccccc1,-0.0328
21,Cc1cc(C(=O)NCC(=O)OCC(=O)N(C(C)C)C(C)C)ccc1[N+](=O)[O-],-0.0582
22,COc1cccc(NC(=O)COc2ccc(C)cc2)c1,4.04 (active)
23,Cn1ncc(Br)c1C(=O)N/N=C/c1cccc(OC2CSC2)c1,-0.309
24,CNC(=S)SCCOc1ccccc1C,0.297
25,Cc1ccc(Oc2c(C=O)c3ccccc3n2C)cc1,-0.989
26,CC(C)(C)c1ccc(-c2n[nH]c(=S)n2C2CCCC2)cc1,4.4 (active)
27,COC(=O)c1cc(NS(=O)(=O)c2ccc(NCc3cccnc3)c(N)c2)cc(C(=O)OC)c1,-0.104

row,Compound,z-score
1,Fc1ccc2nc(Nc3nc4c(F)cccc4s3)sc2c1,4.98 (active)
2,O=C1OCCC1Sc1nc2cc(Cl)ccc2n1Cc1ccccc1 (centres undefined),6.69 (active)
3,CCc1ccccc1NC(=O)CSc1nc2c(c(-c3ccco3)c1C#N)CCCC2,0.16
4,CCOC(=O)C1(C(=O)OCC)CC1c1ccccc1 (centres undefined),-0.0513
5,Cc1ccc(-n2[nH]c(C)c(C=Nc3cc(C)ccn3)c2=O)cc1,10.6 (active)
6,C(=N\n1cnnc1)/c1nc2ccccc2[nH]1,-0.217
7,CCOC(=O)C1CCN(C(=O)COc2ccc(Cl)cc2Cl)CC1,-0.471
8,CCCC(=O)OCC(=O)Nc1ccccc1Sc1ccccc1,-0.604
9,Cc1sc2ncnc(NCc3ccco3)c2c1C,-0.47
10,S=C(NCCc1ccccc1)Nc1ccc(Br)cc1,0.268
11,CCOCCCn1c(SCC(=O)NC(C)C)nc2ccccc2c1=O,0.328
12,COc1ccc(NS(=O)(=O)c2ccc(N3CCCC3)c(NC(=S)Nc3cccc(C)c3C)c2)cc1,0.291
13,C=CCOc1cccc(C2/C(=C(/O)c3ccc(Cl)cc3)C(=O)C(=O)N2CCN2CCOCC2)c1 (centres undefined),-0.349
14,CC1CCN(c2cc(N)c(Cl)cc2[N+](=O)[O-])CC1,-0.475
15,CCCCNC(=S)Nc1cccc2cnccc12,-0.208
16,Cc1nnc(N(Cc2ccccc2)C(=O)c2cnccn2)s1,0.0216
17,Cc1c(NC(=O)CSc2ccc(Cl)cc2)cccc1-c1nc2ncccc2o1,-0.212
18,CCC(CC)C1C(C#N)=C(N)Oc2n[nH]c(-c3ccccc3)c21 (centres undefined),-0.557
19,CCOC(=O)Cc1csc(NC(=S)NC(=O)c2cccc([N+](=O)[O-])c2)n1,0.802
20,CC(C)NC(=O)c1cccc(Br)c1,-0.0557
21,O=C(C[n+]1cc(-c2ccc(Cl)c(Cl)c2)n2c1CCC2)OCc1ccccc1,0.0701
22,COc1cccc2cc(C(=O)N3CCN(c4ncccn4)CC3)c(=O)oc12,-0.344
23,COc1ccc(C(=O)NN(c2ccccc2)c2ccccc2)cc1,-0.0602
24,CC(/C=N/NC(=O)c1ccc(CN2c3cccc4cccc(c34)S2(=O)=O)cc1)c1ccccc1 (centres undefined),-0.557
25,COc1ccccc1N(CC(=O)Nc1ccccc1C(=O)NC(C)C)S(C)(=O)=O,-0.955
26,C/C(=N/NC(=O)c1ccc2c(c1)OCO2)c1ccc(NC(=O)C(F)(F)F)cc1,-0.151
27,Nc1nc(CN2CCCCCC2)nc(Nc2ccccc2)n1,0.00781

row,Compound,z-score
1,CCOC(=O)C1CCN(C(=O)CN(c2ccc(OC)cc2)S(=O)(=O)c2c(C)nn(C)c2C)CC1,-0.304
2,CNC(=S)N1CCN(c2ccc([N+](=O)[O-])cc2)CC1,-0.188
3,C/C(=N\NC(=S)NC(C)C)c1ccc(Cl)s1,5.46 (active)
4,O=C(CSc1nnc(Nc2ccccc2)s1)NN1C(=O)NC2(CCCCC2)C1=O,2.14
5,O=c1cc(-c2cccs2)oc2ccc(Cl)cc12,-0.565
6,O=C(c1ccco1)N1CCN(Cc2nc3ccccc3c(=O)n2-c2ccc(F)cc2)CC1,0.209
7,OC(COc1ccccc1)Cn1c2ccccc2c2ccccc21 (centres undefined),-0.0732
8,Cc1cc(C(=O)NC(=S)Nc2ccccc2N2CCCC2)ccc1[N+](=O)[O-],0.156
9,CC1CCCC(NC(=O)Cn2cc3c(n2)CCCCC3)C1C (centres undefined),0.237
10,COc1ccccc1C(=O)NNC(=O)c1ccc(F)cc1,0.0416
11,CCCCN(CCCC)C(=O)c1ccccc1NC(=O)CN1C(=O)c2ccccc2C1=O,-0.366
12,Cc1ccc(OCCN2CCN(CC(O)Cn3c4ccccc4c4ccccc43)CC2)cc1 (centres undefined),0.113
13,COC(=O)c1ccc(CSc2nnc(Nc3ccc(OC)cc3)s2)o1,0.755
14,Cc1cc2nc(-c3ccco3)cc(C(F)(F)F)n2n1,0.0437
15,O=S(=O)(Nc1ncccn1)c1ccc(Nc2ncnc3ccccc23)cc1,0.439
16,COc1ccc(-c2oc3ncn(CCN4CCOCC4)c(=N)c3c2-c2ccc(OC)cc2)cc1,2.6
17,COC(=O)c1ccc(CSc2nnc(Nc3cccc(OC)c3)s2)o1,0.67
18,CCOc1ccccc1CNC(=O)CCNC(=O)Cn1ccc2ccccc2c1=O,0.269
19,CC1CCCCN1S(=O)(=O)c1ccc(NC(=O)c2cccs2)cc1 (centres undefined),-0.377
20,C=CCNC(=O)c1nn2cccnc2c1Cl,-0.068
21,CCOC(=O)c1c(C)[nH]c(=S)c(C#N)c1-c1ccc(Cl)cc1,3.4 (active)
22,COC(=O)c1ccc(C)c(NC(=O)Cc2coc3cc(OC)ccc23)c1,0.022
23,CCn1c(SCC(=O)Nc2cccc(C(C)=O)c2)nnc1C(C)C,2.28
24,C=CCSc1nnc(Cc2cc(=O)[nH]c(=O)[nH]2)n1-c1cc(C)ccc1C,-0.111
25,O=C(N/N=C/c1ccc2c(c1)OCO2)C1COc2ccccc2O1 (centres undefined),0.435
